Results published in the supplement of paper PMC10849652.
The full data set covers some 8,800 targets. This sample favours those with a hit. About 0.5% of all pairs of compound and target were hits.

How the values were obtained:
Assay in all cases: log2 fold change, soluble protein after heating vs DMSO (PISA); higher = thermal stabilisation; K562 lysate, 10 uM; active = over 0.2 and 3.5 SD of the protein, either way, in both replicates (recomputed)
lapatinib = compound: CS(=O)(=O)CCNCc1ccc(-c2ccc3ncnc(Nc4ccc(OCc5cccc(F)c5)c(Cl)c4)c3c2)o1 [lapatinib]
In short: (§1)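 Values give the log-two fold change in thermal stability against solvent controls, from duplicates. Crude K562 extract at 1 mg/mL protein, made by dounce homogenisation in PBS pH 7.4 with 1 mM MgCl2, was treated with 10 μM compound for 30 min. After 3 min heating across 48°C-58°C, aliquots were pooled, adjusted to 0.5% NP-40 at 4°C and centrifuged at 21,000xg for 90 min. The supernatant was measured by TMTpro 16plex LC-MS/MS with channel sums equalised.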

pictilisib = compound: CS(=O)(=O)N1CCN(Cc2cc3nc(-c4cccc5[nH]ncc45)nc(N4CCOCC4)c3s2)CC1 [pictilisib]
In short: as §1

crizotinib = compound: C[C@@H](Oc1cc(-c2cnn(C3CCNCC3)c2)cnc1N)c1c(Cl)ccc(F)c1Cl [crizotinib]
In short: as §1

[1] = compound: C[C@H](C1=CC=C(C=C1)C(=O)NC2=C3C=CNC3=NC=C2)N
In short: as §1

duvelisib = compound: C[C@H](Nc1ncnc2nc[nH]c12)c1cc2cccc(Cl)c2c(=O)n1-c1ccccc1 [duvelisib]
In short: as §1

gandotinib = compound: Cc1cc(Nc2cc(CN3CCOCC3)c3nc(C)c(Cc4ccc(Cl)cc4F)n3n2)n[nH]1 [gandotinib]
In short: as §1

tozasertib = compound: Cc1cc(Nc2cc(N3CCN(C)CC3)nc(Sc3ccc(NC(=O)C4CC4)cc3)n2)n[nH]1 [tozasertib]
In short: as §1

doramapimod = compound: Cc1ccc(-n2nc(C(C)(C)C)cc2NC(=O)Nc2ccc(OCCN3CCOCC3)c3ccccc23)cc1 [doramapimod]
In short: as §1

bafetinib = compound: Cc1ccc(NC(=O)c2ccc(CN3CC[C@H](N(C)C)C3)c(C(F)(F)F)c2)cc1Nc1nccc(-c2cncnc2)n1 [bafetinib]
In short: as §1

[2] = compound: Cc1cccc(CC(=O)N2CCc3c2ccc(-c2cn(C)c4ncnc(N)c24)c3F)n1
In short: as §1

nilotinib = compound: Cc1cn(-c2cc(NC(=O)c3ccc(C)c(Nc4nccc(-c5cccnc5)n4)c3)cc(C(F)(F)F)c2)cn1 [nilotinib]
In short: as §1

[3] = compound: Cc1nc(Nc2n[nH]c3c2CN(C(=O)N[C@H](CN(C)C)c2ccccc2)C3(C)C)c2sccc2n1
In short: as §1

dasatinib = compound: Cc1nc(Nc2ncc(C(=O)Nc3c(C)cccc3Cl)s2)cc(N2CCN(CCO)CC2)n1 [dasatinib]
In short: as §1

[4] = compound: Cc1ncc(-c2ccnc(Nc3ccc(S(C)(=O)=O)cc3)n2)n1C(C)C
In short: as §1

[5] = compound: Cn1cc(-c2ccc3c(c2)CCN3C(=O)Cc2cccc(C(F)(F)F)c2)c2c(N)ncnc21
In short: as §1

quisinostat = compound: Cn1cc(CNCC2CCN(c3ncc(C(=O)NO)cn3)CC2)c2ccccc21 [quisinostat]
In short: as §1

tipifarnib = compound: Cn1cncc1[C@@](N)(c1ccc(Cl)cc1)c1ccc2c(c1)c(-c1cccc(Cl)c1)cc(=O)n2C [tipifarnib]
In short: as §1

[6] = compound: NC(=O)Nc1cc(-c2cccc(F)c2)sc1C(=O)N[C@H]1CCCNC1
In short: as §1

[7] = compound: NC(=O)c1cnc(N[C@@H]2CCCC[C@@H]2N)nc1Nc1cccc(-n2nccn2)c1
In short: as §1

[8] = compound: NC1(c2ccc(-c3nc4ccn5c(=O)[nH]nc5c4cc3-c3ccccc3)cc2)CCC1
In short: as §1

Measured: log2 fold change

EXOC1 (UniProt Q9NV70)
inactive: lapatinib -0.013 | pictilisib 0.029 | crizotinib -0.041 | [1] 0.04 | duvelisib 0.016 | gandotinib -0.186 | tozasertib -0.004 | doramapimod 0.023 | bafetinib -0.04 | [2] 0.024 | nilotinib -0.005 | [3] 0.013 | dasatinib -0.067 | [4] 0.013 | [5] 0.097 | quisinostat 0.024 | tipifarnib 0.005 | [6] 0.024 | [7] 0.012 | [8] -0.032

FADS3 (UniProt Q9Y5Q0)
inactive: lapatinib 0.13 | pictilisib -0.014 | crizotinib -0.065 | [1] -0.322 | duvelisib -0.09 | gandotinib 0 | tozasertib 0.079 | doramapimod -0.001 | bafetinib -0.131 | [2] -0.309 | nilotinib -0.091 | [3] 0.216 | dasatinib 0.102 | [4] 0.166 | [5] -0.061 | quisinostat -0.019 | tipifarnib -0.081 | [6] -0.008 | [7] -0.069 | [8] 0.07

FREM2 (UniProt Q5SZK8)
Sequence of UniProt Q5SZK8 (Q5SZK8 whole entry, looked up): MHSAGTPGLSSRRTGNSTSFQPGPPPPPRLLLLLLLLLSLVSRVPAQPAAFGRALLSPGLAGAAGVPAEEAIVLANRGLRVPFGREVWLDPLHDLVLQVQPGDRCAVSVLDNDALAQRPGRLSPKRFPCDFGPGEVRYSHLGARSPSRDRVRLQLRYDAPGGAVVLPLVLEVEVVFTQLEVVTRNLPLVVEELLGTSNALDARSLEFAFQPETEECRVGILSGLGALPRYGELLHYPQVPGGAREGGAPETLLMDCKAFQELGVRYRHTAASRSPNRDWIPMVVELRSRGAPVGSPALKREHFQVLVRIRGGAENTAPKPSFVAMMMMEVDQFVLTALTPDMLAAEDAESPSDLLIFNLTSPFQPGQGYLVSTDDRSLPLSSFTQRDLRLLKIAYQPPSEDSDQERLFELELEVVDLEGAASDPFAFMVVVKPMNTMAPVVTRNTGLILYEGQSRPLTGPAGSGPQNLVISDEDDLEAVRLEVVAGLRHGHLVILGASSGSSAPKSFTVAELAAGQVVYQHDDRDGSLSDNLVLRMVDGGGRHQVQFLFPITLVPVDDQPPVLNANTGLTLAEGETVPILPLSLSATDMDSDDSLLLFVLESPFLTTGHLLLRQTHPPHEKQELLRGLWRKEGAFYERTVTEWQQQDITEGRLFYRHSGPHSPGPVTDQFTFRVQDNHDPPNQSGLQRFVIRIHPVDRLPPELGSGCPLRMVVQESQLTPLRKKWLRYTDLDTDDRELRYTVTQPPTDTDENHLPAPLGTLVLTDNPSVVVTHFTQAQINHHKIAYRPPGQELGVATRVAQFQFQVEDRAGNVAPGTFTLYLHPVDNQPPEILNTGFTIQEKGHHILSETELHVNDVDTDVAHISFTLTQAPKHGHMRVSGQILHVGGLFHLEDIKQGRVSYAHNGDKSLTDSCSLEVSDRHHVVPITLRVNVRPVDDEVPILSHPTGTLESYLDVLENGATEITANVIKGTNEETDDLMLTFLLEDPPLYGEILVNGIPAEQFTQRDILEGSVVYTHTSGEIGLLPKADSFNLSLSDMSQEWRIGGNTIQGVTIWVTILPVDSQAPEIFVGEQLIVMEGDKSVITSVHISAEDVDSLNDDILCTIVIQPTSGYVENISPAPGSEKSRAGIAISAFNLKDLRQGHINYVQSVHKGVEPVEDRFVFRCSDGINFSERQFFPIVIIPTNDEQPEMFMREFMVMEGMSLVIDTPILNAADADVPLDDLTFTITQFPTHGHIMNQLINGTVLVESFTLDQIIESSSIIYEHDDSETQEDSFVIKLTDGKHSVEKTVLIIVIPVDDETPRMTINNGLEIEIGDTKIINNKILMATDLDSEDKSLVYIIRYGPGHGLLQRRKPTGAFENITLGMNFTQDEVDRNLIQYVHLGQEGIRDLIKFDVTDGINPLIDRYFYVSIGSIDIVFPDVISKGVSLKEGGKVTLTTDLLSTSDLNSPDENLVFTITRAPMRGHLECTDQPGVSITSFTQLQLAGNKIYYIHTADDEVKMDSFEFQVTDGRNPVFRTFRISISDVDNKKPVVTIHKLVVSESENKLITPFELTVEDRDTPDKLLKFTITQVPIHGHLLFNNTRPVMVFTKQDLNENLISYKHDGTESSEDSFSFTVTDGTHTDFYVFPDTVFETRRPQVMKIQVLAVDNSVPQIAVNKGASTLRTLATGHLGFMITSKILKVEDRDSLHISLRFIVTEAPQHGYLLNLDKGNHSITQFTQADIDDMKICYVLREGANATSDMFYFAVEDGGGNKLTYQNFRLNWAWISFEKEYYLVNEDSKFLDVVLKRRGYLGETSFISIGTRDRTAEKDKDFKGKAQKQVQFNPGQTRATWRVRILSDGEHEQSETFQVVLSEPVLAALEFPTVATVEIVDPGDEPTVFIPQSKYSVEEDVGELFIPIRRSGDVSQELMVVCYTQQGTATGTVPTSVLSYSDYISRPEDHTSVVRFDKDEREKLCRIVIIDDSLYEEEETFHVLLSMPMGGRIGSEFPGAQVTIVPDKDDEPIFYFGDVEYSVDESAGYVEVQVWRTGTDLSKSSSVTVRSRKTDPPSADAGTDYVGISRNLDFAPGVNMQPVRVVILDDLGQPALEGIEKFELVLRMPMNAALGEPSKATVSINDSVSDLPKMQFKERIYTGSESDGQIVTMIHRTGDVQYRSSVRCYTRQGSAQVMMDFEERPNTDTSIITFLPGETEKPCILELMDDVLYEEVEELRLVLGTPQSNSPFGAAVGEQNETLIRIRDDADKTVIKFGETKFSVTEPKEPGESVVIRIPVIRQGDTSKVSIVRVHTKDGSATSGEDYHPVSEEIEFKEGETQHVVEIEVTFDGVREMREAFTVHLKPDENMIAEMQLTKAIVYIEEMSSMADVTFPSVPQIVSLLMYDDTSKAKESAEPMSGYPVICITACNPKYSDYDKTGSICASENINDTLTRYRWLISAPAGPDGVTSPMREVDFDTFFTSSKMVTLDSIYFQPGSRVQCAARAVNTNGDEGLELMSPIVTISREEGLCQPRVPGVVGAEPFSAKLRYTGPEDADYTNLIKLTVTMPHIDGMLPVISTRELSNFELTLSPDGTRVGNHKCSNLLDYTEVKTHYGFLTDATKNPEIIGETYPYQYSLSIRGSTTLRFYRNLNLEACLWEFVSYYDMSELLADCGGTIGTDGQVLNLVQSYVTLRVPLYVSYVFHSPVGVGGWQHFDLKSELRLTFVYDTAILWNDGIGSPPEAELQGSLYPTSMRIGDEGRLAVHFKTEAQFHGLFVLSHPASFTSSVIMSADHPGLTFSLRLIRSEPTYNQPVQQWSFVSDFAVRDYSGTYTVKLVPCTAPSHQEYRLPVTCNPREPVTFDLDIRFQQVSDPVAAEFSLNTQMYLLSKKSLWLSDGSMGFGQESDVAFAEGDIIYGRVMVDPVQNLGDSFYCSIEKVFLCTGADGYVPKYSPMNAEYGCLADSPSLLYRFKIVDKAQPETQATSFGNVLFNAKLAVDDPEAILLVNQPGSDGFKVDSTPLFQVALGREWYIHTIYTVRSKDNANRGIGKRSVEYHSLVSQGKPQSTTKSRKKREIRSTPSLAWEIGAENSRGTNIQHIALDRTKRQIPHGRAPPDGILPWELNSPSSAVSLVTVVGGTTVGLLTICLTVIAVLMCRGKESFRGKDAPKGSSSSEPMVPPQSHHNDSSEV
active: [1] -0.318
inactive: lapatinib -0.077 | pictilisib 0.046 | crizotinib -0.095 | duvelisib 0.06 | gandotinib 0.172 | tozasertib 0.104 | doramapimod 0.07 | bafetinib -0.135 | [2] 0.218 | nilotinib -0.108 | [3] 0.041 | dasatinib -0.071 | [4] -0.113 | [5] -0.014 | quisinostat -0.223 | tipifarnib -0.168 | [6] 0.048 | [7] 0.059 | [8] 0.04

GIGYF2 (UniProt Q6Y7W6)
Sequence of UniProt Q6Y7W6 (Q6Y7W6 whole entry, looked up): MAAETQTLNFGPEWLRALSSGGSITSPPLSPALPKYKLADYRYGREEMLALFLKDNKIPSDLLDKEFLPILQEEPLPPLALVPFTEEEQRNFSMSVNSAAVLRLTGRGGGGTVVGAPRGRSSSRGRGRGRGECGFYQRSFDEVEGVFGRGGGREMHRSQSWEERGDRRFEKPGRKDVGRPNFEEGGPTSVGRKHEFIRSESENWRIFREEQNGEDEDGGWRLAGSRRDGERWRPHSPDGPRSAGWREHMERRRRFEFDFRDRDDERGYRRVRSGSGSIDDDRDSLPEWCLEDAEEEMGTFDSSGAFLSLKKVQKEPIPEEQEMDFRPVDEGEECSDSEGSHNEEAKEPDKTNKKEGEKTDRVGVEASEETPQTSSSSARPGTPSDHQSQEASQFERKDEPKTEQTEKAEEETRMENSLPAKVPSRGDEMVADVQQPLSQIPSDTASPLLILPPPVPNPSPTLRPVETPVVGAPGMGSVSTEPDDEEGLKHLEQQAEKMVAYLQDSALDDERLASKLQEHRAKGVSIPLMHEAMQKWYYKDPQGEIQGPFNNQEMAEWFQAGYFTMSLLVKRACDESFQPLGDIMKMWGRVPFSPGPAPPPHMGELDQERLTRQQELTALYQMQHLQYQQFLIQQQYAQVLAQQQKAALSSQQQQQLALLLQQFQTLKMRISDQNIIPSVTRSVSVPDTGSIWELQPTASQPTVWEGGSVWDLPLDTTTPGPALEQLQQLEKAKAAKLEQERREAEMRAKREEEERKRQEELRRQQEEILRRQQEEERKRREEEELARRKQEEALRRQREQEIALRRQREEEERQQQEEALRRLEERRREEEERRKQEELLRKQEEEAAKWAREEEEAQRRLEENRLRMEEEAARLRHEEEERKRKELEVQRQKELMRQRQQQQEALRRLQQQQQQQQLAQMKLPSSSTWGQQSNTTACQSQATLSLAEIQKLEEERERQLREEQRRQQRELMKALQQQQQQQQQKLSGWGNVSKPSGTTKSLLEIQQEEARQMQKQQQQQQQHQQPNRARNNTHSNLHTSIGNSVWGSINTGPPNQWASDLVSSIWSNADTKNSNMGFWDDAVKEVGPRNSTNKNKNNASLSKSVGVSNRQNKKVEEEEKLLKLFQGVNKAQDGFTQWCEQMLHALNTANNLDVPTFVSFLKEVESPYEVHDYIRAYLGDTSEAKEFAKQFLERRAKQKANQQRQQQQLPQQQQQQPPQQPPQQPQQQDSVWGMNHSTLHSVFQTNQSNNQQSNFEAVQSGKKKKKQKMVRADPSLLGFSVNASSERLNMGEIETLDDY
inactive: lapatinib 0.013 | pictilisib 0.057 | crizotinib 0.024 | [1] 0.03 | duvelisib -0.033 | gandotinib 0.05 | tozasertib -0.006 | doramapimod -0.086 | bafetinib -0.043 | [2] -0.009 | nilotinib 0.004 | [3] -0.03 | dasatinib 0.006 | [4] 0.007 | [5] 0.024 | quisinostat -0.011 | tipifarnib -0.09 | [6] 0.026 | [7] 0.007 | [8] -0.04

FPGT (UniProt O14772)
inactive: lapatinib 0.005 | pictilisib 0.019 | crizotinib -0.077 | duvelisib 0.006 | gandotinib -0.085 | tozasertib 0.012 | doramapimod 0.054 | bafetinib -0.043 | [2] -0.012 | nilotinib -0.006 | [3] -0.004 | dasatinib -0.057 | [4] 0.029 | [5] -0.014 | quisinostat -0.105 | tipifarnib -0.036 | [6] 0.046 | [7] 0.035 | [8] -0.03
active: [1] 0.319

EPB41, A0A2R8Y6D0
inactive: lapatinib 0.008 | pictilisib -0.14 | crizotinib -0.085 | [1] -0.037 | duvelisib -0.086 | gandotinib 0.031 | tozasertib 0.068 | doramapimod -0.051 | bafetinib -0.031 | [2] -0.003 | nilotinib -0.033 | [3] 0.312 | dasatinib 0.091 | [4] -0.044 | [5] -0.021 | quisinostat -0.017 | tipifarnib -0.055 | [6] 0.043 | [7] -0.042 | [8] -0.054

EIF2B3 (UniProt Q9NR50)
Sequence of UniProt Q9NR50 (Q9NR50 whole entry, looked up): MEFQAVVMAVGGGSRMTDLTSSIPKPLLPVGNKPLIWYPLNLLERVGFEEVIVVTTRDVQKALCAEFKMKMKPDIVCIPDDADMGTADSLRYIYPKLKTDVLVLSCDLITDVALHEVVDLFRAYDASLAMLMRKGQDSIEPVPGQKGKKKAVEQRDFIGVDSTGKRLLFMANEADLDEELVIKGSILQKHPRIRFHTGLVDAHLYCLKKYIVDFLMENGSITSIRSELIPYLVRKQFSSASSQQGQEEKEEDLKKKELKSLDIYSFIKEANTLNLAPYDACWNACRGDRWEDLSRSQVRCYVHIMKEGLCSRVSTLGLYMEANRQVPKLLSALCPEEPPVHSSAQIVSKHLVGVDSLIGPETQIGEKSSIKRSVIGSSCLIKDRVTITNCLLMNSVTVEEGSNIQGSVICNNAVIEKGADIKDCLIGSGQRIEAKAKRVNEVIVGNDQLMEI
inactive: lapatinib -0.007 | pictilisib -0.021 | crizotinib -0.061 | duvelisib 0.016 | gandotinib -0.115 | tozasertib -0.035 | doramapimod 0.012 | bafetinib -0.024 | [2] -0.047 | nilotinib 0.001 | [3] 0.001 | dasatinib -0.049 | [4] 0.009 | [5] -0.024 | quisinostat -0.036 | tipifarnib -0.013 | [6] 0.022 | [7] -0.008 | [8] -0.009
active: [1] 0.234

ETHE1 (UniProt O95571)
active: nilotinib 0.25
inactive: lapatinib 0.049 | pictilisib -0.049 | crizotinib -0.022 | [1] -0.034 | duvelisib -0.011 | gandotinib 0.016 | tozasertib -0.06 | doramapimod 0.005 | bafetinib 0.038 | [2] 0.018 | [3] -0.124 | dasatinib -0.037 | [4] 0.095 | [5] -0.046 | quisinostat -0.015 | tipifarnib -0.181 | [6] 0.055 | [7] 0 | [8] -0.002

FYN (UniProt P06241)
inactive: lapatinib 0.007 | pictilisib -0.201 | crizotinib 0.12 | [1] -0.092 | duvelisib -0.019 | tozasertib 0.054 | doramapimod -0.04 | bafetinib 0.198 | [2] -0.057 | dasatinib 0.02 | [5] 0.004 | quisinostat 0.022 | [6] -0.029 | [7] -0.025 | [8] 0.043
active: gandotinib 0.422
